# Measurements reported in publication PMC4336329 (PLoS ONE, 2015).
# The whole screen tested about 310,000 compounds, of which about 14,000 (4.5%) showed an effect of 50% or more. The effect is printed as a negative number. The sample holds strong results, similar compounds and a random draw of the others, so the mix is not that of the screen.
# Target: human ether-à-go-go-related gene (hERG) potassium channel (human, UniProt Q12809)
# Assay: primary screen, population patch clamp on CHO cells stably expressing hERG; higher = less effect of the substance
# 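Note: peak tail current of the secondary pulse compared with the same well before compound.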
# human ether-à-go-go-related gene (hERG) potassium channel, sequence (Q12809 whole entry, looked up): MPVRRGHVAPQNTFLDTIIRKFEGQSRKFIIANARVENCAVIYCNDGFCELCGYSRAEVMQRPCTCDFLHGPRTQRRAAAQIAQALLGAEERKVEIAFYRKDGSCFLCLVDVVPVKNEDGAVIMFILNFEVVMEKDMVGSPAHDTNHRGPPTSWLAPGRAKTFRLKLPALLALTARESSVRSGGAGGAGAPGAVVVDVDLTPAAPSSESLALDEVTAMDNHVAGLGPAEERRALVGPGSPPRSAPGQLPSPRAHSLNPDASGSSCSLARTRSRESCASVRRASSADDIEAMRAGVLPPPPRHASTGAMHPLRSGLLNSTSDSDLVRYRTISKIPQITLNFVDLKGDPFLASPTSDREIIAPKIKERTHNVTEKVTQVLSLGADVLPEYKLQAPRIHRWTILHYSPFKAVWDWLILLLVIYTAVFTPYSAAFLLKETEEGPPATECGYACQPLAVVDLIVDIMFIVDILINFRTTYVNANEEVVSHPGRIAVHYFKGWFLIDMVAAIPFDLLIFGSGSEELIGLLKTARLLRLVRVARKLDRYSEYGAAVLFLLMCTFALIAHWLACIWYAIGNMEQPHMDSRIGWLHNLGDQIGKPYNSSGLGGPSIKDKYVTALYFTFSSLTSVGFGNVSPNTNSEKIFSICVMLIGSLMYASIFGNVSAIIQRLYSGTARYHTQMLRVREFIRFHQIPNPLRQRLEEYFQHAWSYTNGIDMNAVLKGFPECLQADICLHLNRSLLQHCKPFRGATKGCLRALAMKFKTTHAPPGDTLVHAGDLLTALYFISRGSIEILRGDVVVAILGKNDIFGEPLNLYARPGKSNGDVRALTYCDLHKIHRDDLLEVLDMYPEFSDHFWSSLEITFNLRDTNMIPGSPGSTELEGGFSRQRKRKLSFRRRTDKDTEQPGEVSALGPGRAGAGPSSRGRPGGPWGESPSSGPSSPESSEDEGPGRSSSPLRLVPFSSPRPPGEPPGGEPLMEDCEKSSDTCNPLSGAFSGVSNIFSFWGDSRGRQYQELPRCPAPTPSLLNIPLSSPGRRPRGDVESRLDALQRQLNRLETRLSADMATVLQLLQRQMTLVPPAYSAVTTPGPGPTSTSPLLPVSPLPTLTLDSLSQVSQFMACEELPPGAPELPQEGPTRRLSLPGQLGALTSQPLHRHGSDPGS
row,SMILES,"hERG current change (%, negative = inhibition) at 10uM [%]"
1,CCOC(=O)N1CCN(CC(O)COC2CC(C)CCC2C(C)C)CC1.Cl (centres unmarked),-33.1
2,CCOc1ccc(CNC(=O)C(C)n2nc(C)c3c(C)n(-c4ccccc4)nc3c2=O)cc1 (centres unmarked),-16.1
3,CCOC(=O)N1CCN(CC(O)COCc2ccccc2)CC1.Cl (centres unmarked),-4.06
4,CNC(=O)c1c(NC(=O)c2ccc(N3C(=O)CCC3=O)cc2)sc2c1CCCC2,-13.3
5,CCN1CCN(c2ccc([N+](=O)[O-])cc2C=C2C(=O)NC(=O)NC2=O)CC1,-66.3
6,CCCCN(CCCNC(=O)c1ccc(CS(=O)(=O)c2c(Cl)cccc2Cl)o1)Cc1ccccc1,-66.1
7,Cc1ccc(NC(=O)C(Cc2ccccc2)n2cccc2)cc1 (centres unmarked),3.37
8,CCOc1ccc(S(=O)(=O)NCCC(=O)N(C)Cc2cccs2)cc1,-20.9
9,COc1ccc(Cl)cc1C(=O)Nn1c(-c2cccs2)nc2ccccc2c1=O,-5.47
10,CNC(=S)NC1CC2CCCC(C1)N2Cc1ccc(C)cc1 (centres unmarked),-38.9
11,Cc1cccc2sc(NNC(=O)c3cc(-c4cccs4)nc4ccccc34)nc12,13.4
12,NC(=O)c1cnn2c(-c3cccc(C(F)(F)F)c3)ccnc12,-2.33
13,COc1cccc(C(=O)N2CCN(C3CCCCC3)CC2)c1.O=C(O)C(=O)O,-13.5
14,Cc1ccc(-c2noc(C3CCCN(C(=O)c4ccc(Cl)cc4)C3)n2)o1 (centres unmarked),-55.2
15,O=S(=O)(O)c1ccc(N=NNc2ccc(Br)cc2)cc1,30.7
16,CCOC(=O)c1cc2c(=O)n3ccccc3nc2n(Cc2ccco2)c1=NC(=O)c1cccnc1,-37.4
17,CC(NCc1ccc(OCC(N)=O)cc1)C12CC3CC(CC(C3)C1)C2.Cl (centres unmarked),-11.2
18,CCOC(=O)c1c(NC(=O)CN2CCCCC2)sc2c1CCN(C(=O)OCC)C2,-10.9
19,O=C(NCc1ccncc1)c1ccccc1Nc1ccc(SC(F)F)cc1,-63.9
20,COc1ccc(-c2[nH]ncc2CN2CCC(OCc3ccccn3)CC2)c(F)c1,-31.1
21,Cc1ncoc1C(=O)N1CCCC(C(=O)Nc2cccc(-c3ccc(F)cc3)c2)C1 (centres unmarked),-36.4
22,COc1ccc(N2CCN(C3CCCN(Cc4cccc(C)c4)C3)CC2)cc1 (centres unmarked),-32.8
23,CC1(OC(=O)C2CCCC2)C(=O)C=C2C=C(c3ccsc3)N(Cc3ccc4c(c3)OCO4)C=C2C1=O (centres unmarked),-79.6
24,Cc1oc(-c2ccc(Cl)cc2)nc1CN1CCCC(C(=O)N2CCN(C(=O)c3ccco3)CC2)C1 (centres unmarked),-89.5
25,O=C(CN1CCN(S(=O)(=O)c2ccccc2)CC1)NC1CC1,15.3
26,CS(=O)(=O)c1cccc(C(=O)Nc2ccc(-c3nc4ccccc4[nH]3)cc2)c1,11.5
